# Measured values taken from paper PMC7862700, “An all-to-all approach to the identification of sequence-specific readers for epigenetic DNA modifications on cytosine”.
# Experiments:
# Assay in all cases: DAPPL (digital affinity profiling via proximity ligation, sequencing); 10 mM Tris-HCl pH 7.5, 50 mM NaCl, 1 mM DTT, 4% glycerol, room temperature, 30 min; GST-TFs on glutathione beads, 16-mer random dsDNA library, 0.1% formaldehyde crosslink after washing; high values mean tight binding
# FLI1 = molecular target: T1, FLI1 (Homo sapiens, UniProt Q01543 1-452); conditions: protein: recombinant; tags: N-terminal GST; dsDNA, one strand shown
# T1 sequence: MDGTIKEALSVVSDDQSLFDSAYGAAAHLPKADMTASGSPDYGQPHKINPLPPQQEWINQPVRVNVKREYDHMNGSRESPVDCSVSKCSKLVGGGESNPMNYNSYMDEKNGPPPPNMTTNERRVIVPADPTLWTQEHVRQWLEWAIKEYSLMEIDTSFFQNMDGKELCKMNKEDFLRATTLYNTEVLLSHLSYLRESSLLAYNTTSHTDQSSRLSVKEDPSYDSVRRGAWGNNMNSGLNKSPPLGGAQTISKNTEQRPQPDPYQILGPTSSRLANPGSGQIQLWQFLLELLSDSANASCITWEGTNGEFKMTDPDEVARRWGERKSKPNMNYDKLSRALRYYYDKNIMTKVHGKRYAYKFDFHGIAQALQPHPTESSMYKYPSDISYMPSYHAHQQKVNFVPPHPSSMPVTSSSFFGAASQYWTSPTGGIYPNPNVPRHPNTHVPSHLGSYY
# How it was run: (§1)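 Pools of DNA-barcoded human transcription factors, expressed in yeast as GST fusions on glutathione beads and combined with a tag-only sample, were incubated with 200 nmole of a 16-mer random double-stranded DNA library. Incubation took 30 min at room temperature in Tris/NaCl/DTT/glycerol buffer and was followed by washing, 0.1% formaldehyde crosslinking, proximity ligation (BsaI/T4 ligase, 1 h, 37 °C), PCR amplification and sequencing on an Illumina NextSeq500. Binding signal is the ratio of a hexamer's read frequency for a factor to its frequency for the tag-only sample.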
# ELK1 = molecular target: T2, ELK1 (Homo sapiens, UniProt P19419 1-428); conditions: protein: recombinant; tags: N-terminal GST; dsDNA, one strand shown
# T2 sequence: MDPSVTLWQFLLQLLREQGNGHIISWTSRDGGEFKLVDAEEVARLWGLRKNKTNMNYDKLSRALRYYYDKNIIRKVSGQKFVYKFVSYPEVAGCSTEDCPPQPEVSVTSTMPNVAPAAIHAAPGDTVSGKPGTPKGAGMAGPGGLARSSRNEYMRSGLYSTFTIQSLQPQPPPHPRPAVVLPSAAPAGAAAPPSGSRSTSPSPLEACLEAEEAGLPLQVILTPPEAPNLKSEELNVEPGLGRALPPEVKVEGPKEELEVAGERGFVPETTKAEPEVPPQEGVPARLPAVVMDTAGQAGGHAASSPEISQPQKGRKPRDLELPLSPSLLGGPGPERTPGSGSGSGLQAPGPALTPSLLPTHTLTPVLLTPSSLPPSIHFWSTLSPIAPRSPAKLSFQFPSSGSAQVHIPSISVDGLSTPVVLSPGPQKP
# How it was run: as §1
# GABPA = molecular target: T3, GABPA (Homo sapiens, UniProt Q06546 1-454); conditions: protein: recombinant; tags: N-terminal GST; dsDNA, one strand shown
# T3 sequence: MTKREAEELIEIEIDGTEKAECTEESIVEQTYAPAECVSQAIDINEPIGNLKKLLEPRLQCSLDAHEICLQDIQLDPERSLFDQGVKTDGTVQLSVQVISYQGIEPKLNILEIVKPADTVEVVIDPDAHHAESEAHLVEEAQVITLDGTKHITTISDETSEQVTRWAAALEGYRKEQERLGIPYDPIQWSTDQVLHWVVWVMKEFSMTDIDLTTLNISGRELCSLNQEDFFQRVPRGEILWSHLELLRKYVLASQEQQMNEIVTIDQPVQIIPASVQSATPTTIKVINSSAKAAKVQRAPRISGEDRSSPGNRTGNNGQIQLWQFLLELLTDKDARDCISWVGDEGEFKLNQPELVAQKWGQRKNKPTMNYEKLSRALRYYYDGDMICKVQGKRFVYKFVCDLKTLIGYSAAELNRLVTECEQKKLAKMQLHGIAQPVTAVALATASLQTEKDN
# How it was run: as §1
# ERG = molecular target: T4, ERG (Homo sapiens, UniProt P11308 1-479); conditions: protein: recombinant; tags: N-terminal GST; dsDNA, one strand shown
# T4 sequence: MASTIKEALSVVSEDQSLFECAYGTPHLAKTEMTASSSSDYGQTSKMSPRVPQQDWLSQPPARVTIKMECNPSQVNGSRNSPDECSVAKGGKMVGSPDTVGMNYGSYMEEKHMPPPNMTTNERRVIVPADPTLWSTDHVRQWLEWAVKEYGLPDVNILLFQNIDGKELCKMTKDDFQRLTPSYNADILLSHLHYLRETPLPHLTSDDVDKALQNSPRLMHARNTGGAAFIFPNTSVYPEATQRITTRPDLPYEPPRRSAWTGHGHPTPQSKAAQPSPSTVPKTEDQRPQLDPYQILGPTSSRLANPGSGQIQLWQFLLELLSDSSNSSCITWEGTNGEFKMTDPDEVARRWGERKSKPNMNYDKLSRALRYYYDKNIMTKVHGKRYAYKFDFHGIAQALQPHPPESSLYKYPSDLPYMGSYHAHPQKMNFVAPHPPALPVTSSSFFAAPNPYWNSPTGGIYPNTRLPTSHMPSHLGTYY
# How it was run: as §1
# ELF1 = ELF1 (Homo sapiens, UniProt P32519 1-619); conditions: protein: recombinant; tags: N-terminal GST; dsDNA, one strand shown
# Sequence of ELF1 (P32519 whole entry): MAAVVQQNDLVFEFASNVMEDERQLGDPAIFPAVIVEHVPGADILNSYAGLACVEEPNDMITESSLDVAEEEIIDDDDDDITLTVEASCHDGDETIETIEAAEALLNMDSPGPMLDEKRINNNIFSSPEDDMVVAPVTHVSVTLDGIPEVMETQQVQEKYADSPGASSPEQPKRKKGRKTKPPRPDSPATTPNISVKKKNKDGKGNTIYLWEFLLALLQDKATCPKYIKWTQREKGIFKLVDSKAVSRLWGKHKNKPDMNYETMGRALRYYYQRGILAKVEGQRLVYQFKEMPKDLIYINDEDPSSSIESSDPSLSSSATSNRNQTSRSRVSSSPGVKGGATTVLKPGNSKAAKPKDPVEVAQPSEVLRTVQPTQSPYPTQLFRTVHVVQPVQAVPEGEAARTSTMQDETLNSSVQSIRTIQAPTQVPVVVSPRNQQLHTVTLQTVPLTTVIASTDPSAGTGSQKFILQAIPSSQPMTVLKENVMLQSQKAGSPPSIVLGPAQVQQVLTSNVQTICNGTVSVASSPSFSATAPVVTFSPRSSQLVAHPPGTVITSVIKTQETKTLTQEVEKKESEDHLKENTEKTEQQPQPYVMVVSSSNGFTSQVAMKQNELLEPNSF
# How it was run: as §1
# EHF = molecular target: T5, EHF (Homo sapiens, UniProt Q9NZC4 1-300); conditions: protein: recombinant; tags: N-terminal GST; dsDNA, one strand shown
# T5 sequence: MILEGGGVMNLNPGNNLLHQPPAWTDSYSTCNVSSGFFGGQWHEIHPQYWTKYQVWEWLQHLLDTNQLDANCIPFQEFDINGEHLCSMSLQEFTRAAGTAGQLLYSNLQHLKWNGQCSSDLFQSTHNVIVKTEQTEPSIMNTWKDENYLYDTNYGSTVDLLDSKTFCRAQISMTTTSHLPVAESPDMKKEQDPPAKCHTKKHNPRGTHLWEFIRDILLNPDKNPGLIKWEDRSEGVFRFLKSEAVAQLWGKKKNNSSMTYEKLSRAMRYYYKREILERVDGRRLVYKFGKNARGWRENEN
# How it was run: as §1
# SPI1 = SPI1 (Homo sapiens, UniProt P17947 1-270); conditions: protein: recombinant; tags: N-terminal GST; dsDNA, one strand shown
# How it was run: as §1
# SPIB = SPIB (Homo sapiens, UniProt Q01892 1-262); conditions: protein: recombinant; tags: N-terminal GST; dsDNA, one strand shown
# Sequence of SPIB (Q01892 whole entry): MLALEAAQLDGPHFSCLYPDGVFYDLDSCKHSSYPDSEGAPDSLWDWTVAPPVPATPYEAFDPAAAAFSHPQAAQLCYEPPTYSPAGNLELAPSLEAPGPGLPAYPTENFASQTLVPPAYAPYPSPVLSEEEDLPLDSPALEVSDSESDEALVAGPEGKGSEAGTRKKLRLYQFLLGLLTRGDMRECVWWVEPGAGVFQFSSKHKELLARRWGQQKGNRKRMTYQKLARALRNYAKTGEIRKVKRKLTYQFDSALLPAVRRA
# How it was run: as §1
# FEV = molecular target: T6, FEV (Homo sapiens, UniProt Q99581 1-238); conditions: protein: recombinant; tags: N-terminal GST; dsDNA, one strand shown
# T6 sequence: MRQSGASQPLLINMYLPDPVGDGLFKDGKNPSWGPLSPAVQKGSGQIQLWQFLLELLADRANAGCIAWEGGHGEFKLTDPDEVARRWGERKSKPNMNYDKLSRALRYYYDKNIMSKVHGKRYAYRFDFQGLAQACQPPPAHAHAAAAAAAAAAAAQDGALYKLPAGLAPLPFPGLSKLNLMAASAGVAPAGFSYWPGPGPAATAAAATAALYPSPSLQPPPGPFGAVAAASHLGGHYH
# How it was run: as §1
# ETV5 = ETV5 (Homo sapiens, UniProt P41161 1-510); conditions: protein: recombinant; tags: N-terminal GST; dsDNA, one strand shown
# Sequence of ETV5 (P41161 whole entry): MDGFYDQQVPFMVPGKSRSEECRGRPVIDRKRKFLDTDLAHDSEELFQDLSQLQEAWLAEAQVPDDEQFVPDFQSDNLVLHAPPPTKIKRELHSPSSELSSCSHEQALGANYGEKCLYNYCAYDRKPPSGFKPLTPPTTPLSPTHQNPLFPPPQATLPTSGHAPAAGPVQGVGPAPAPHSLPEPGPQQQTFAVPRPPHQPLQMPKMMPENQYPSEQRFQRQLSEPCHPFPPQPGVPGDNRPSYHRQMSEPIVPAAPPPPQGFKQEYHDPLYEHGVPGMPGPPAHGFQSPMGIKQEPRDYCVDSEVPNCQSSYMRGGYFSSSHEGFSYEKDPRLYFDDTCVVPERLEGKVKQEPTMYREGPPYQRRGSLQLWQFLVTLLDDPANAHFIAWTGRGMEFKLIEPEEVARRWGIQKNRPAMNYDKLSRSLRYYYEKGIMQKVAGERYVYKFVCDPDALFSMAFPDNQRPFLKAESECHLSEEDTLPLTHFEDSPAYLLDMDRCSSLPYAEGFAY
# How it was run: as §1
# HSF1 = HSF1 (Homo sapiens, UniProt Q00613 1-529); conditions: protein: recombinant; tags: N-terminal GST; chain copies: 3; dsDNA, one strand shown
# Sequence of HSF1 (Q00613 whole entry): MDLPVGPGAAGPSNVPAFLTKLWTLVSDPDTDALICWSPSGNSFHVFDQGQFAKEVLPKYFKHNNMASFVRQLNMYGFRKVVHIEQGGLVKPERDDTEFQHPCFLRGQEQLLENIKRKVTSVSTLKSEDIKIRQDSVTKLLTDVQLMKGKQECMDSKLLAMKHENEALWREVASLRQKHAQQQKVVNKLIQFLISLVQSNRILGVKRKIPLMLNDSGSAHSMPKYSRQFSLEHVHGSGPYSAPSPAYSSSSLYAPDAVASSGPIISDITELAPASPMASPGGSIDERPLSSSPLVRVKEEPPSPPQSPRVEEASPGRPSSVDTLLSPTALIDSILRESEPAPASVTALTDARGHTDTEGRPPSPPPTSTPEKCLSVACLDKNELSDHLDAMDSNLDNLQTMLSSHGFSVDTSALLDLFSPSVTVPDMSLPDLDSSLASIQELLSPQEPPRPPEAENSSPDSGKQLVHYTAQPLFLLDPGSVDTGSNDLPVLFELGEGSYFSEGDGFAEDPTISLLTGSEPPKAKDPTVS
# How it was run: as §1
# SPIC = molecular target: T7, SPIC (Homo sapiens, UniProt Q8N5J4 1-248); conditions: protein: recombinant; tags: N-terminal GST; dsDNA, one strand shown
# T7 sequence: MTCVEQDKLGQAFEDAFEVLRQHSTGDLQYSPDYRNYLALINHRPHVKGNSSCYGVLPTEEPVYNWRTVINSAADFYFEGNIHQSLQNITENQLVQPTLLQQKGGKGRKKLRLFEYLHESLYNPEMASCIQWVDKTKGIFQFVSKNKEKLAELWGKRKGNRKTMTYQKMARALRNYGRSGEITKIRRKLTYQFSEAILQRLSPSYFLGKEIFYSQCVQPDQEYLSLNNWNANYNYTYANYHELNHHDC
# How it was run: as §1
# ELF4 = ELF4 (Homo sapiens, UniProt Q99607 1-663); conditions: protein: recombinant; tags: N-terminal GST; dsDNA, one strand shown
# Sequence of ELF4 (Q99607 whole entry): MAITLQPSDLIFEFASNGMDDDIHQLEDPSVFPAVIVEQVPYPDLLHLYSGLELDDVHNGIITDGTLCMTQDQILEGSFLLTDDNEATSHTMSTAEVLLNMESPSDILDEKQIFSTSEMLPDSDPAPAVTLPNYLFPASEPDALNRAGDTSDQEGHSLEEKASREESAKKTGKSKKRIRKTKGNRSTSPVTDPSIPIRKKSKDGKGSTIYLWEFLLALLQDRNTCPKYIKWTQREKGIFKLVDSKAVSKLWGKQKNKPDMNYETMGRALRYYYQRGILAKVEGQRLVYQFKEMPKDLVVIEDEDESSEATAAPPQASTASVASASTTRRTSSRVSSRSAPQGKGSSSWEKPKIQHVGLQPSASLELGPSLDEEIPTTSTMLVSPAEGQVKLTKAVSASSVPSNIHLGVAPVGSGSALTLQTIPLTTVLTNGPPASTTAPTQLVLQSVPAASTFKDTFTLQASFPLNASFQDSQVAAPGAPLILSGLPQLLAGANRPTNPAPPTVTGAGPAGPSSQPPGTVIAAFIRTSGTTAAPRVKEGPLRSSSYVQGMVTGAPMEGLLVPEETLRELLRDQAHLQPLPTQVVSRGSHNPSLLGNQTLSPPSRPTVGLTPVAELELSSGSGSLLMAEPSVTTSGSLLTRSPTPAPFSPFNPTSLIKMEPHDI
# How it was run: as §1
# ELK4 = molecular target: T8, ELK4 (Homo sapiens, UniProt P28324-2 1-405); conditions: protein: recombinant; tags: N-terminal GST; dsDNA, one strand shown
# T8 sequence: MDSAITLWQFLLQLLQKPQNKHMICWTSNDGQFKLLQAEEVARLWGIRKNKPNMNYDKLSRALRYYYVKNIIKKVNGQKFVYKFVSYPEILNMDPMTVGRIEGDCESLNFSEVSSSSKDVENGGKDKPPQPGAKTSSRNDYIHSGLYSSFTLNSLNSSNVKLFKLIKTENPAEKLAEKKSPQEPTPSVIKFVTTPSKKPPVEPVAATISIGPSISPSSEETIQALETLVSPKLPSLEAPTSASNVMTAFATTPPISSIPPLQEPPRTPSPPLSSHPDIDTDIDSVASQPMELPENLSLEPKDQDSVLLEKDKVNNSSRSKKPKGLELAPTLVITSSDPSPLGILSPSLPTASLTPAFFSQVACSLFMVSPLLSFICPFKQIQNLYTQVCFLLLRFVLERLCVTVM
# How it was run: as §1
# ETV2 = molecular target: T9, ETV2 (Homo sapiens, UniProt O00321 1-342); conditions: protein: recombinant; tags: N-terminal GST; dsDNA, one strand shown
# T9 sequence: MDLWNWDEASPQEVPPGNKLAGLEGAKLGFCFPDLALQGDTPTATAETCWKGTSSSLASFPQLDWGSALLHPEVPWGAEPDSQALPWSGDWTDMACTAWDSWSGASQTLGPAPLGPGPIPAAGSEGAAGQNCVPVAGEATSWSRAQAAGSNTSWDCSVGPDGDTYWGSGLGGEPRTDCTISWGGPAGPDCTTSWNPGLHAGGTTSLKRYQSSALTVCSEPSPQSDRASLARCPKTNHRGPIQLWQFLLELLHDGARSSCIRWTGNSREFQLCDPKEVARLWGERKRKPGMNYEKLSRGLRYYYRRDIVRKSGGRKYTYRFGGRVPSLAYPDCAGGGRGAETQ
# How it was run: as §1
# ELF3 = molecular target: T10, ELF3 (Homo sapiens, UniProt P78545 1-371); conditions: protein: recombinant; tags: N-terminal GST; dsDNA, one strand shown
# T10 sequence: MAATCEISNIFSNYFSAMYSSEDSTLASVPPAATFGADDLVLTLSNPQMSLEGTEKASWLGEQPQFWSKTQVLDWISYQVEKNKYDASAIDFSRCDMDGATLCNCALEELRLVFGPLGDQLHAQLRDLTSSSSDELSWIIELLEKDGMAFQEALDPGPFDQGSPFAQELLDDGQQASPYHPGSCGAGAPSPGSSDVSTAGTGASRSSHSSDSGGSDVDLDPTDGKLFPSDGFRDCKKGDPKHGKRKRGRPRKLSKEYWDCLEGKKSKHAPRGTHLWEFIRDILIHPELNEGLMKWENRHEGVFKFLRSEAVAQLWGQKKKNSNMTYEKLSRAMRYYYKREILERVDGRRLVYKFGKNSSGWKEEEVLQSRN
# How it was run: as §1
# CRX = CRX (Homo sapiens, UniProt O43186 1-299); conditions: protein: recombinant; tags: N-terminal GST; dsDNA, one strand shown
# Sequence of CRX (O43186 whole entry): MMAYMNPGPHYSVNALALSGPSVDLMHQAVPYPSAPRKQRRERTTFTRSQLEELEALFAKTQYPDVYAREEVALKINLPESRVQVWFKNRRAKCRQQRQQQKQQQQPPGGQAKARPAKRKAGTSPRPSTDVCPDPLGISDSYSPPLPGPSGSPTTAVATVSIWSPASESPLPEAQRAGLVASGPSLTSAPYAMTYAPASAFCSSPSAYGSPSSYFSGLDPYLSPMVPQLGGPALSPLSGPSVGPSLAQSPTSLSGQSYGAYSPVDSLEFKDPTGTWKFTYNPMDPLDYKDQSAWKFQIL
# How it was run: as §1
# ETV1 = ETV1 (Homo sapiens, UniProt P50549 1-477); conditions: protein: recombinant; tags: N-terminal GST; dsDNA, one strand shown
# Sequence of ETV1 (P50549 whole entry): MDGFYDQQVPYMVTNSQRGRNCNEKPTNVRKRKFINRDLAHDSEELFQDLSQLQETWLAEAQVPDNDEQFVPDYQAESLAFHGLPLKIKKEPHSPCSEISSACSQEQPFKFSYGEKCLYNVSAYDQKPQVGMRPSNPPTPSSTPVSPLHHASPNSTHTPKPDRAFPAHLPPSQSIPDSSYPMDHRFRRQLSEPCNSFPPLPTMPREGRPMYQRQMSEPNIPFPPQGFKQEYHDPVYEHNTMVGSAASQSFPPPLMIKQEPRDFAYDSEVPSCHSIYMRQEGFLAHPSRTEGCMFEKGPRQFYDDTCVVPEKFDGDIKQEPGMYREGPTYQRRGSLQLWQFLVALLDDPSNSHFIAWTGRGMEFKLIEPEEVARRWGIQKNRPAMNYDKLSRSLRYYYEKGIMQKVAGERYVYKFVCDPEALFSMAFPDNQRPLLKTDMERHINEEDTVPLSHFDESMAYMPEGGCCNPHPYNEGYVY
# How it was run: as §1
sequence,measurement,setting,value
ATAGCT,binding signal,FLI1,"1.13 fold enrichment (6-mer frequency, TF over GST control)"
same,binding signal,ELK1,"1.08 fold enrichment (6-mer frequency, TF over GST control)"
same,binding signal,GABPA,"1.2 fold enrichment (6-mer frequency, TF over GST control)"
same,binding signal,ERG,"1.07 fold enrichment (6-mer frequency, TF over GST control)"
same,binding signal,ELF1,"1.19 fold enrichment (6-mer frequency, TF over GST control)"
same,binding signal,EHF,"1.25 fold enrichment (6-mer frequency, TF over GST control)"
same,binding signal,SPI1,"1.17 fold enrichment (6-mer frequency, TF over GST control)"
same,binding signal,SPIB,"1.09 fold enrichment (6-mer frequency, TF over GST control)"
same,binding signal,FEV,"1.16 fold enrichment (6-mer frequency, TF over GST control)"
same,binding signal,ETV5,"1.2 fold enrichment (6-mer frequency, TF over GST control)"
same,binding signal,HSF1,"1.06 fold enrichment (6-mer frequency, TF over GST control)"
same,binding signal,SPIC,"1.15 fold enrichment (6-mer frequency, TF over GST control)"
same,binding signal,ELF4,"1.07 fold enrichment (6-mer frequency, TF over GST control)"
same,binding signal,ELK4,"1.25 fold enrichment (6-mer frequency, TF over GST control)"
same,binding signal,ETV2,"1.27 fold enrichment (6-mer frequency, TF over GST control)"
same,binding signal,ELF3,"1.26 fold enrichment (6-mer frequency, TF over GST control)"
same,binding signal,CRX,"1.26 fold enrichment (6-mer frequency, TF over GST control)"
same,binding signal,ETV1,"1.11 fold enrichment (6-mer frequency, TF over GST control)"
